Laboratory results from article PMC4336329 (PLoS ONE, 2015).
In all, about 310,000 compounds went through this assay and about 14,000 (4.5%) showed an effect of 50% or more. Effects have a minus sign here. The entries come from a sample that favours strong results as a whole.

Target: human ether-à-go-go-related gene (hERG) potassium channel (human, UniProt Q12809)
Assay: primary screen, population patch clamp on CHO cells stably expressing hERG; higher = less effect of the substance
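Note: peak tail current of the secondary pulse compared with the same well before compound.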

Chain of human ether-à-go-go-related gene (hERG) potassium channel (Q12809 whole entry, looked up): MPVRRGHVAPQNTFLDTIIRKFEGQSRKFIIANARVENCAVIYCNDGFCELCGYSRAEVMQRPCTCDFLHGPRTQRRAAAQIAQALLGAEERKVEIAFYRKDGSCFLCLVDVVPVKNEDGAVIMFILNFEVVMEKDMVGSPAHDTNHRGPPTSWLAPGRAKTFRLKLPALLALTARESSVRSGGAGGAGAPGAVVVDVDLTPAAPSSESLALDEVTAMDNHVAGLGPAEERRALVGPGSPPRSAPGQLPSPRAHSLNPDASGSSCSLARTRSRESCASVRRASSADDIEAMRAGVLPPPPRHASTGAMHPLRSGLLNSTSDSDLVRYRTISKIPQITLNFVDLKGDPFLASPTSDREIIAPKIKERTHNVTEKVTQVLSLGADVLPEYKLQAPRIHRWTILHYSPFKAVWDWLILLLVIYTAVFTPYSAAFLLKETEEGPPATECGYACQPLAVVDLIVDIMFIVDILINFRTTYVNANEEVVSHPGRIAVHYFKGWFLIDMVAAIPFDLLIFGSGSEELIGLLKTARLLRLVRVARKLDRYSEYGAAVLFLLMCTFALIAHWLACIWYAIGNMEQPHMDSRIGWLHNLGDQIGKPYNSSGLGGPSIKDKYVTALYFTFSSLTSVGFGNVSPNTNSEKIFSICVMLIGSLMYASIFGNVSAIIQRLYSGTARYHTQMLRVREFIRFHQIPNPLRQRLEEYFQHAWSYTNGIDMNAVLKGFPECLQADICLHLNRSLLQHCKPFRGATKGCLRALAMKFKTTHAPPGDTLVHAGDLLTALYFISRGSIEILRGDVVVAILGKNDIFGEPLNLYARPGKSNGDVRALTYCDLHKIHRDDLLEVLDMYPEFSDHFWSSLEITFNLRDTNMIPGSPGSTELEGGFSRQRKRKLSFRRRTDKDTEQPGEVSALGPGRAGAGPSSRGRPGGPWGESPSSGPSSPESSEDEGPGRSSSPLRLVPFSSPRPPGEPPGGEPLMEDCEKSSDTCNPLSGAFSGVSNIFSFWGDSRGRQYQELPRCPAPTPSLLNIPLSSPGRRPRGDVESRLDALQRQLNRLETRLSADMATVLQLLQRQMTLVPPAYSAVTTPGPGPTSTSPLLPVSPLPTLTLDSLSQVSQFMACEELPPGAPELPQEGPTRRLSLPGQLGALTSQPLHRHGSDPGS

Row | Structure (SMILES) | hERG current change (%, negative = inhibition) at 10uM [%]
1 | CC(C)(O)C#Cc1ccc(C(=O)N2CCN(c3ccc(F)cc3)CC2)cc1 | -11.4
2 | CCCCn1c(=O)c(C(=O)OCC)c(O)c2ccccc21 | 2.18
3 | CC1CCCCN1C(=O)c1ccc(COc2ccc([N+](=O)[O-])cc2)o1 (stereo not drawn) | -69.9
4 | O=C(c1ccc(F)cc1)N1CCN(c2cc(=O)[nH]nc2-c2ccccc2)CC1 | -4.51
5 | CCOC(=O)N1CCN(CCC(=O)Nc2ccc(F)c(F)c2)CC1 | 0.204
6 | COc1cccc(N2C(=O)Nc3ccc(Br)cc3C2(O)C(=O)NCCCN(C)C)c1 (stereo not drawn) | 19.3
7 | COc1cccc(NC(=O)COc2cccc(-n3cnnn3)c2)c1 | -50.8
8 | CCC(C)Nc1nc(-c2cccc(OC)c2O)nc2ccccc12 (stereo not drawn) | -5.73
9 | CN(Cc1ccccc1)C(=S)Nc1ccc(OC(F)F)cc1 | -21.2
10 | Cc1cc(C(=O)CN2CCN(CC(=O)Nc3cccc(F)c3)CC2)c(C)n1C1CC1 | -56.2
11 | O=C(c1ccc2ccccc2c1)N1CCN(c2ccc([N+](=O)[O-])c(N3CCOCC3)c2)CC1 | -18.8
12 | COc1ccc(N2CC(C(=O)Nc3ccc(F)cc3F)CC2=O)cc1 (stereo not drawn) | -0.618
13 | COCCCNC(=O)[C@H]1N2C(=O)c3ccccc3C2SC1(C)C (stereo partly drawn) | 15.3
14 | N=c1c(C(=O)NC2CCCCC2)cc2c(=O)n3ccccc3nc2n1CC1CCCO1 (stereo not drawn) | -74.9
15 | CCOC(=O)N1CCC(n2c(SCC(=O)N3CCC(C)CC3)nc3ccccc3c2=O)CC1 | -47.9
16 | COc1ccc(F)cc1C(=O)C1CCCN(Cc2cnc(C)s2)C1 (stereo not drawn) | -21
17 | COCC(=O)N1CCN(c2ccc([N+](=O)[O-])cc2)CC1 | -62.7
18 | O=S(=O)(NCC(c1cccnc1)N1CCN(Cc2ccccc2)CC1)c1cc(F)ccc1F (stereo not drawn) | -69.1
19 | CN1CCN(c2ccc(S(=O)(=O)N3CCOCC3)cc2NC(=O)COc2ccc(F)cc2Cl)CC1 | -61.5
20 | CC1=NN(C(=O)Cc2ccc(C)cc2)C(O)(c2cccnc2)C1 (stereo not drawn) | 10.1
21 | CCOC(=O)C1CCCN(c2nc3ccccc3nc2NS(=O)(=O)c2ccc(C)cc2)C1 (stereo not drawn) | -44.8
22 | CCOC(=O)C1CCCN(C(=O)c2cc3ccc(OC)cc3[nH]2)C1 (stereo not drawn) | 6.4
23 | COCCCN(C(=O)c1ccco1)c1nc(-c2ccc(OC)cc2)cs1 | 1.81

Row | Structure (SMILES) | hERG current change (%, negative = inhibition) at 10uM [%]
24 | Cc1ccc(CNC(=O)c2ccc(C#CC(C)(C)O)s2)cc1 | -3.51
25 | COc1cccc(N(CC(=O)NCC2CCCO2)C(=O)CNS(=O)(=O)c2ccccc2)c1 (stereo not drawn) | 23.1
26 | Fc1ccccc1-c1csc(=Nc2cccnc2)n1CC1CCCO1 (stereo not drawn) | -16.8
27 | O=C1CN(C(=O)/C=C/c2ccccc2F)c2ccccc2N1 | -2.56
28 | CSc1ccc(C(=O)C2CCCN(Cc3ccn[nH]3)C2)cc1 (stereo not drawn) | -26.6
29 | O=C(NC(=S)N1CCOCC1)c1cc2ccccc2o1 | 12.7
30 | COc1cccc(NC(=O)C2(S(=O)(=O)c3ccc(Cl)cc3)CC2)c1 | -15.9
31 | O=C(O)C1(P(=O)(c2ccccc2)c2ccccc2)CCC1 | -3.46
32 | CCCOc1ccc(C(=O)C(CN2CCOCC2)c2ccccc2)cc1 (stereo not drawn) | -8.97
33 | Fc1ccc(CSc2ccc3nnc(-c4ccccn4)n3n2)cc1 | -87.6
34 | COc1cc(/C=N/NC(=O)c2cc(-c3ccccc3)nc3ccccc23)ccc1O | 6.54
35 | O=C(CN1C(=O)C(=O)N(C2CCCC2)C1=O)NCCc1ccc(Cl)cc1Cl | 10.4
36 | COc1ccc(C2C(C#N)=C(C)NC3=C2S(=O)(=O)c2ccccc23)cc1 (stereo not drawn) | -38.6
37 | O=[N+]([O-])c1cccc(-c2c[n+]3c(n2-c2ccccc2)SCC3)c1.[Br-] | -42.3
38 | C=CCc1cccc2cc(C(=O)N(CC)CC)c(=O)oc12 | -6.47
39 | OCC(O)CN(c1ccccc1)c1ccccc1 (stereo not drawn) | 2.58
40 | Br.CCn1c(=N)n(CC(=O)c2ccc(OC)c(OC)c2)c2ccccc21 | -13.7
41 | CC(Oc1ccccc1)C(=O)N1CCN(C(=O)C(C)Oc2ccccc2)CC1 (stereo not drawn) | 8.52
42 | COc1ccccc1N=Nc1c(O)[nH]c2ccc(Br)cc12 | 14.2
43 | Cc1nc2c(c(C)nn2-c2ccccc2)c(C)c1CCC(=O)NCCCOC(C)C | -34.7
44 | CCC(=O)N1CCN(c2ccc(NC(=O)c3cc4ccccc4o3)cc2Cl)CC1 | -67.7
45 | O=c1[nH]c(=O)n(Cc2ccc(F)cc2)c(O)c1C=NCC1CCCO1 (stereo not drawn) | -13
